The record followed here is PMC7862700, “An all-to-all approach to the identification of sequence-specific readers for epigenetic DNA modifications on cytosine”.

Common to all, as to experiment: DAPPL (digital affinity profiling via proximity ligation, sequencing); 10 mM Tris-HCl pH 7.5, 50 mM NaCl, 1 mM DTT, 4% glycerol, room temperature, 30 min; GST-TFs on glutathione beads, 16-mer random dsDNA library, 0.1% formaldehyde crosslink after washing; high values mean tight binding
The target of one assay is T1, FLI1 (Homo sapiens, UniProt Q01543 1-452).
T1 sequence: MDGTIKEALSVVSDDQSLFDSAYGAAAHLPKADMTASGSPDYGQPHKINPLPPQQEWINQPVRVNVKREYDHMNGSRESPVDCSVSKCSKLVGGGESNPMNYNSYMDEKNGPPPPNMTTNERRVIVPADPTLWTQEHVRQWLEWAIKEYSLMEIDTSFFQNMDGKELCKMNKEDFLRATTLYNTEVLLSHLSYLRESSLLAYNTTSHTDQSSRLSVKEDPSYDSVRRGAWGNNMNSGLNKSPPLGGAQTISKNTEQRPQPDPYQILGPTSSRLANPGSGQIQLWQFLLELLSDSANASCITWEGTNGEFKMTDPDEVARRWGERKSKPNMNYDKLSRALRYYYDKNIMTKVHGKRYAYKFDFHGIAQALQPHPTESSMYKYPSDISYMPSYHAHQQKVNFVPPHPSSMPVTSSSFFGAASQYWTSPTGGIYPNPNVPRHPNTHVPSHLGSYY
To be noted: protein: recombinant; tags: N-terminal GST; dsDNA, one strand shown. In short, it runs like this:
(§1)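 Beads coated with glutathione captured GST-fused human transcription factors that had been expressed in yeast, and the factors were then given DNA barcodes and pooled with a tag-only sample. The pools were incubated with 200 nmole of a random double-stranded 16-mer DNA library in Tris/NaCl/DTT/glycerol buffer for 30 min at room temperature, washed, crosslinked with 0.1% formaldehyde and proximity-ligated with BsaI/T4 ligase at 37 °C for 1 h. PCR amplification and Illumina NextSeq500 sequencing came last. Binding signal is each hexamer's read frequency for a factor divided by its frequency for the tag-only sample.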

For a further assay, the target named is T2, ELK1 (Homo sapiens, UniProt P19419 1-428).
T2 sequence: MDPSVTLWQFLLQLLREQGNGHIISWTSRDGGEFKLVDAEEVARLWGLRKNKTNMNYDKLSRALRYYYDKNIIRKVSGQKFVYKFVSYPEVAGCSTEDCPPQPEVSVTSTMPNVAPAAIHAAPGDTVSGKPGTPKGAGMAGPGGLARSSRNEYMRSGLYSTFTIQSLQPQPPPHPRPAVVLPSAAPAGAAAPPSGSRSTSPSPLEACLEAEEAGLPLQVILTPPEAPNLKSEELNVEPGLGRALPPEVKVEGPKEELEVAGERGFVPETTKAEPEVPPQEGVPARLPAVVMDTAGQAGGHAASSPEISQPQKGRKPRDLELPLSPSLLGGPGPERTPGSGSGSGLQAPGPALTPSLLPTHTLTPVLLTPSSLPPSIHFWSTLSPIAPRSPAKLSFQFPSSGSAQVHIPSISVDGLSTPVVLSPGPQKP
Conditions: protein: recombinant; tags: N-terminal GST; dsDNA, one strand shown. In short, it runs like this: as §1

In the next assay the target is T3, GABPA (Homo sapiens, UniProt Q06546 1-454).
T3 sequence: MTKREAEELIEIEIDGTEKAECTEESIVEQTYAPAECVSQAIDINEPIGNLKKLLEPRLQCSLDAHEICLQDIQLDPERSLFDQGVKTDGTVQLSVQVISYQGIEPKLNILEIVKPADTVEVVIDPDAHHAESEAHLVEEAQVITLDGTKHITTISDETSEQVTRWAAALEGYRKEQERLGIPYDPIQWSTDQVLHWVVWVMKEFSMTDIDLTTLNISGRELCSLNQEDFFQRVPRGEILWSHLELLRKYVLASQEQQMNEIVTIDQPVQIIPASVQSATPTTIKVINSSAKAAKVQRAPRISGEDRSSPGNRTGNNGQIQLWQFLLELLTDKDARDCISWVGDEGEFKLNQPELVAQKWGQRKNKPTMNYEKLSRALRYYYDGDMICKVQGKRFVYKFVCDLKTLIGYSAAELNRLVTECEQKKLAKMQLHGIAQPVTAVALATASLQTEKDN
To be noted: protein: recombinant; tags: N-terminal GST; dsDNA, one strand shown. The method in brief:
as §1

The next assay addresses T4, ERG (Homo sapiens, UniProt P11308 1-479).
T4 sequence: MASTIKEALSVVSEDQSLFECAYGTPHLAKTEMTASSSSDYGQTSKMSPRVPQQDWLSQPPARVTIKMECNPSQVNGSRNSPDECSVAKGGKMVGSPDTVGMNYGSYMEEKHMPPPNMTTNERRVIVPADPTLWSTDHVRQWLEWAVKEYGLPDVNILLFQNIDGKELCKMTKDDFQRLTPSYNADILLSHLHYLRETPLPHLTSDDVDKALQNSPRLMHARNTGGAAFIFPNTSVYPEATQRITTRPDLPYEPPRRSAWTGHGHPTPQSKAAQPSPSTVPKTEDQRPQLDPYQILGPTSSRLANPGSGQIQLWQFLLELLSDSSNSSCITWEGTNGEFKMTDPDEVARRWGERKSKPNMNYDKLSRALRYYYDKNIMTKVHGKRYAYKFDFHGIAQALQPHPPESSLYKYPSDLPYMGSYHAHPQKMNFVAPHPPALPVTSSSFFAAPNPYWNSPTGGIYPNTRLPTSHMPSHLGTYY
To be noted: protein: recombinant; tags: N-terminal GST; dsDNA, one strand shown. The method in brief:
as §1

The target in a further assay is ELF1 (Homo sapiens, UniProt P32519 1-619). Conditions: protein: recombinant; tags: N-terminal GST; dsDNA, one strand shown. In short, it runs like this: as §1
Another assay deals with T5, EHF (Homo sapiens, UniProt Q9NZC4 1-300).
T5 sequence: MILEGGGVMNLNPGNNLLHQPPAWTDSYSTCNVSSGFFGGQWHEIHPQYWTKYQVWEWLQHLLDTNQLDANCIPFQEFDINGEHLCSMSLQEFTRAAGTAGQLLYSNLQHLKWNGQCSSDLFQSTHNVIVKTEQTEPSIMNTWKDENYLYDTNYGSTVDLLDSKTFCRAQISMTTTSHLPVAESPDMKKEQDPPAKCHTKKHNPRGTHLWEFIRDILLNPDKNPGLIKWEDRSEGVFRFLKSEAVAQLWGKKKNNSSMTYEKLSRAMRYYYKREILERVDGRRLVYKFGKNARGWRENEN
Conditions: protein: recombinant; tags: N-terminal GST; dsDNA, one strand shown. In short, it runs like this: as §1

The target in another assay is SPI1 (Homo sapiens, UniProt P17947 1-270). Conditions: protein: recombinant; tags: N-terminal GST; dsDNA, one strand shown. The method in brief: as §1
For the next assay, the target named is SPIB (Homo sapiens, UniProt Q01892 1-262). Conditions: protein: recombinant; tags: N-terminal GST; dsDNA, one strand shown. In short, it runs like this: as §1
For the next assay, the target named is T6, ELK3 (Homo sapiens, UniProt P41970 1-407).
T6 sequence: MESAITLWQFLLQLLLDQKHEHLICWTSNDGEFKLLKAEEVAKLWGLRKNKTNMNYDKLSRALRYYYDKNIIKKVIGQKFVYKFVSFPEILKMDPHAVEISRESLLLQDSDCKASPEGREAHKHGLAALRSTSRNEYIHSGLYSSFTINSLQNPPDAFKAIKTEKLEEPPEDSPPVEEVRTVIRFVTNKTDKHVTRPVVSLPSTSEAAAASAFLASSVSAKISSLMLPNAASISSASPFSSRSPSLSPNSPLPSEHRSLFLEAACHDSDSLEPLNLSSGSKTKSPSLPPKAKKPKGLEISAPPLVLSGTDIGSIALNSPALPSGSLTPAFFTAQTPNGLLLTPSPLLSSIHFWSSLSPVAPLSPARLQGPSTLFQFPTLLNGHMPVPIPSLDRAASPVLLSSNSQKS
Conditions: protein: recombinant; tags: N-terminal GST; dsDNA, one strand shown. In short, it runs like this:
as §1

In the next assay the target is T7, FEV (Homo sapiens, UniProt Q99581 1-238).
T7 sequence: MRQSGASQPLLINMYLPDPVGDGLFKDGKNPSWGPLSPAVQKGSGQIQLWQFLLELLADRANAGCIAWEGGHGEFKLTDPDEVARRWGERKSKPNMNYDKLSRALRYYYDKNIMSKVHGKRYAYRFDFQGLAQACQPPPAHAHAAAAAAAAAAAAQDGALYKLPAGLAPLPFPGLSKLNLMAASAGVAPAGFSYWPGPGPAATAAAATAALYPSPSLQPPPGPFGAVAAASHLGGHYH
To be noted: protein: recombinant; tags: N-terminal GST; dsDNA, one strand shown. In short, it runs like this: as §1

The target of a further assay is ETV5 (Homo sapiens, UniProt P41161 1-510). Conditions: protein: recombinant; tags: N-terminal GST; dsDNA, one strand shown. In short, it runs like this: as §1
The target of a further assay is HSF1 (Homo sapiens, UniProt Q00613 1-529). To be noted: protein: recombinant; tags: N-terminal GST; chain copies: 3; dsDNA, one strand shown. The method in brief: as §1
The next assay deals with T8, SPIC (Homo sapiens, UniProt Q8N5J4 1-248).
T8 sequence: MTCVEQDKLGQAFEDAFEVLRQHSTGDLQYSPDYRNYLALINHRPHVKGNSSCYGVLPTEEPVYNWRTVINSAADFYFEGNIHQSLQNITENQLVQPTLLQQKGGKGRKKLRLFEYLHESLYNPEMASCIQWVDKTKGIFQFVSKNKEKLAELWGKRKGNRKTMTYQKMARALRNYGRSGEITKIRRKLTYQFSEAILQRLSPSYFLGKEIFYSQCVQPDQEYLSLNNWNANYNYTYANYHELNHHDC
Conditions: protein: recombinant; tags: N-terminal GST; dsDNA, one strand shown. In short, it runs like this: as §1

The target of the next assay is ELF4 (Homo sapiens, UniProt Q99607 1-663). Conditions: protein: recombinant; tags: N-terminal GST; dsDNA, one strand shown. In short, it runs like this:
as §1

The target in the next assay is T9, ELK4 (Homo sapiens, UniProt P28324-2 1-405).
T9 sequence: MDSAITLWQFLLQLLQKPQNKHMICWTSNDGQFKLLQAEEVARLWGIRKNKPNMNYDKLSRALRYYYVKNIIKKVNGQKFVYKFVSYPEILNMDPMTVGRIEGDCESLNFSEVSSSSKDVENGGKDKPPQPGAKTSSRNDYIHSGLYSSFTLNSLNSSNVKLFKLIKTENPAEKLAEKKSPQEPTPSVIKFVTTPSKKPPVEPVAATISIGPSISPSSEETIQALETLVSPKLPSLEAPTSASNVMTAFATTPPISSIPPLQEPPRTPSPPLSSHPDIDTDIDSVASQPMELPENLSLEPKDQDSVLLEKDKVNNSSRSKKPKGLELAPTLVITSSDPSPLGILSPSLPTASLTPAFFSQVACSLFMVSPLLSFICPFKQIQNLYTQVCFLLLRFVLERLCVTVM
Conditions: protein: recombinant; tags: N-terminal GST; dsDNA, one strand shown. In short, it runs like this:
as §1

Another assay concerns the target T10, ELF3 (Homo sapiens, UniProt P78545 1-371).
T10 sequence: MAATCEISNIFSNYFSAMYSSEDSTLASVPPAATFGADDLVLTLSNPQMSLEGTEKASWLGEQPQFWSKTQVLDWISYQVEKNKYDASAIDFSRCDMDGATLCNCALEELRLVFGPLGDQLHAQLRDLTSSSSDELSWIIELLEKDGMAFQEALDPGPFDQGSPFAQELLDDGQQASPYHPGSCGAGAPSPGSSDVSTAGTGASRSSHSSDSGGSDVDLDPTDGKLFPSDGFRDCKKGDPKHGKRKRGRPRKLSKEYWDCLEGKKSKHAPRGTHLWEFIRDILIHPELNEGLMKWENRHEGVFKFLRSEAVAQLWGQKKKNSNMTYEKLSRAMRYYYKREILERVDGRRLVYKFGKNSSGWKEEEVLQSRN
To be noted: protein: recombinant; tags: N-terminal GST; dsDNA, one strand shown. The method in brief:
as §1

The target of the next assay is ETV1 (Homo sapiens, UniProt P50549 1-477). To be noted: protein: recombinant; tags: N-terminal GST; dsDNA, one strand shown. In short, it runs like this:
as §1

ELF4, sequence (Q99607 whole entry): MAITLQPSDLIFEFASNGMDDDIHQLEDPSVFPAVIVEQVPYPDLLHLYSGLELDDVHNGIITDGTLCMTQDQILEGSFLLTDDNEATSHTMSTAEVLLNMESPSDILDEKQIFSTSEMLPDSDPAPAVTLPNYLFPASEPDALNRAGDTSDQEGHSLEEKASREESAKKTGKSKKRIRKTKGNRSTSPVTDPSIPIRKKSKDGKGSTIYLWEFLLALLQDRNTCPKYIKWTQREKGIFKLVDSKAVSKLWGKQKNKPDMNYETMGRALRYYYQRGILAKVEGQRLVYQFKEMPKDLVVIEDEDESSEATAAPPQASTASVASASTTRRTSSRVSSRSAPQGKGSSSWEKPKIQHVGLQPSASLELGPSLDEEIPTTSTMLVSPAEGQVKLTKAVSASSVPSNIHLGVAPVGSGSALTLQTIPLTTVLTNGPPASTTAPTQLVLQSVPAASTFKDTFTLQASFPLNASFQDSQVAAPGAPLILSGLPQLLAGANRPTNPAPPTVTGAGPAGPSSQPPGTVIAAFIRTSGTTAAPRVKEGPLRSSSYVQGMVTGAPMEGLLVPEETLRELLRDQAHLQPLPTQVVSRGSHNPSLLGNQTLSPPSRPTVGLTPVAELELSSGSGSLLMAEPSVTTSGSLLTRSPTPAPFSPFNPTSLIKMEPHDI
HSF1, sequence (Q00613 whole entry): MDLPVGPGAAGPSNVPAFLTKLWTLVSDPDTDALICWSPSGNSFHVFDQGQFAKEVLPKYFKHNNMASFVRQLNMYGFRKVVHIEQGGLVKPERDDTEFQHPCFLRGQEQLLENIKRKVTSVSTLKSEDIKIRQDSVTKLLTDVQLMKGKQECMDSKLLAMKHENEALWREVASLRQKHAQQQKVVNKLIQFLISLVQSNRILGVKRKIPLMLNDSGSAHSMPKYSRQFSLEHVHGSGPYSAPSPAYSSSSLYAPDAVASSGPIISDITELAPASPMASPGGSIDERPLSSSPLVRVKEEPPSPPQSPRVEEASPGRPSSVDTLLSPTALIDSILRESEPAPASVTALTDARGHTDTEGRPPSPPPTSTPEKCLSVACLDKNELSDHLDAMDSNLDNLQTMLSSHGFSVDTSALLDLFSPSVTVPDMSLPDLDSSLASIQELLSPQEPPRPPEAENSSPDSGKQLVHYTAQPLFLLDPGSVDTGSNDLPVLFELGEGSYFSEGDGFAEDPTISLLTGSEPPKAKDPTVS
ETV5, sequence (P41161 whole entry): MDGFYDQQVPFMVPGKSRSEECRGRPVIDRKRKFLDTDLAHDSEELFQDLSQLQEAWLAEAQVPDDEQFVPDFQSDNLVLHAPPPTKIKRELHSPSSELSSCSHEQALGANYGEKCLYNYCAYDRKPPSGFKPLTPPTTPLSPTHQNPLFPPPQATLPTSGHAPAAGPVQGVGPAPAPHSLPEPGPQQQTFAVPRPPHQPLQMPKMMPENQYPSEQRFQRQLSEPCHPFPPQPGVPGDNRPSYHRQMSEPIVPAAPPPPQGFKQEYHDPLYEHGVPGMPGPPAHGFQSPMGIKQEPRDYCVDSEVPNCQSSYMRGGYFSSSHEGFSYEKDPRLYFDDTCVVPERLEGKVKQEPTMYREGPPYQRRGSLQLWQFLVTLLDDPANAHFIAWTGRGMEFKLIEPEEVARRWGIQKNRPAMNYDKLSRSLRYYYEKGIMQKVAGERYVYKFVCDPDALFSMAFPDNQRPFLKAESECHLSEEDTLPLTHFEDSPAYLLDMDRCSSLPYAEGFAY
ETV1, sequence (P50549 whole entry): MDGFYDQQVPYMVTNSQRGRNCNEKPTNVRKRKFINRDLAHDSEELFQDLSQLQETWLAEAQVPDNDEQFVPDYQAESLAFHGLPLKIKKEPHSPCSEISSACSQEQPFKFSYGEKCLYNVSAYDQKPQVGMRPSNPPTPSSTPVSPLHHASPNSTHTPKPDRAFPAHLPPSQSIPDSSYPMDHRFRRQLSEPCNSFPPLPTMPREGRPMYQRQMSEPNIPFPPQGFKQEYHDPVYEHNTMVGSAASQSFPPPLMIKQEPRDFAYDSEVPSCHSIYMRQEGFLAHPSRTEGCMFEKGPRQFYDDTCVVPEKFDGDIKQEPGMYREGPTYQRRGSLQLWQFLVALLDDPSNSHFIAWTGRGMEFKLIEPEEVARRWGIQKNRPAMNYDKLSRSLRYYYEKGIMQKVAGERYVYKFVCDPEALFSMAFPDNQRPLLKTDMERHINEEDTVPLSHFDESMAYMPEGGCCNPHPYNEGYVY
SPIB, sequence (Q01892 whole entry): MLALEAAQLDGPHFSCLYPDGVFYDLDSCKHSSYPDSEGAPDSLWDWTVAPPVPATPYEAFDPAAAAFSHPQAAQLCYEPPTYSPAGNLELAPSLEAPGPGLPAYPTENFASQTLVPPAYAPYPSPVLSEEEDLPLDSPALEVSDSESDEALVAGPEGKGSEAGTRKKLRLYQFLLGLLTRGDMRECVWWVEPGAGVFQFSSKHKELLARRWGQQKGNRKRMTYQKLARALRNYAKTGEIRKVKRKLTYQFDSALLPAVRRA
ELF1, sequence (P32519 whole entry): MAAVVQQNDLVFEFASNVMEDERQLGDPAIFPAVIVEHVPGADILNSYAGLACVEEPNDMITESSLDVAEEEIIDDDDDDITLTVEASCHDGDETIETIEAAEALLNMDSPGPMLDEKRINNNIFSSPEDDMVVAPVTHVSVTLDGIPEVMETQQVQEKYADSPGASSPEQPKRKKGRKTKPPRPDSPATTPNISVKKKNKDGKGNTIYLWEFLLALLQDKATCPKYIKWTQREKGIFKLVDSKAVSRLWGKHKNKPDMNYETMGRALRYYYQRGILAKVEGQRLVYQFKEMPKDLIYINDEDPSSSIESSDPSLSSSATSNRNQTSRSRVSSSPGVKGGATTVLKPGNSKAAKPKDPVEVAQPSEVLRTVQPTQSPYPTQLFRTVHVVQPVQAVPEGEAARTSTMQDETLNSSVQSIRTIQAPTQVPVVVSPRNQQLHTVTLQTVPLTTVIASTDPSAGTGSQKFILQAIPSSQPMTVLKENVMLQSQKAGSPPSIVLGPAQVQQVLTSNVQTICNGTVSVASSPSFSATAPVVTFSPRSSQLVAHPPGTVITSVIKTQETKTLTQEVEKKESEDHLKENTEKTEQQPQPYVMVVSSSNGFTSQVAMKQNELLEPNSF

For the sequence CGCTCG, the binding signal with FLI1 was 1.17 fold enrichment (6-mer frequency, TF over GST control); with ELK1, 1.08 fold enrichment (6-mer frequency, TF over GST control); with GABPA, 1.11 fold enrichment (6-mer frequency, TF over GST control); with ERG, 1.05 fold enrichment (6-mer frequency, TF over GST control); with ELF1, 1.19 fold enrichment (6-mer frequency, TF over GST control); in the assay with EHF it was 1.04 fold enrichment (6-mer frequency, TF over GST control). For the same sequence, the binding signal with SPI1 is 1.08 fold enrichment (6-mer frequency, TF over GST control); with SPIB it was 1.12 fold enrichment (6-mer frequency, TF over GST control); with ELK3, 1.11 fold enrichment (6-mer frequency, TF over GST control); with FEV, 1.08 fold enrichment (6-mer frequency, TF over GST control); with ETV5 it was 1.05 fold enrichment (6-mer frequency, TF over GST control); with HSF1 it was 1.16 fold enrichment (6-mer frequency, TF over GST control). Moreover, the binding signal in the assay with SPIC was 1.24 fold enrichment (6-mer frequency, TF over GST control); in the assay with ELF4, 1.17 fold enrichment (6-mer frequency, TF over GST control); with ELK4 it was 1.13 fold enrichment (6-mer frequency, TF over GST control); in the assay with ELF3, 1.35 fold enrichment (6-mer frequency, TF over GST control); with ETV1, 1.09 fold enrichment (6-mer frequency, TF over GST control).
